Screening results: PubChem, National Center for Advancing Translational Sciences (NCATS)
Rango-impB inh: Rango-importin beta binding inhibition; Q14974; Rango CFP/YFP FRET sensor + importin beta, 45 min; Potency, µM (top dose mostly 92.2 µM), for inactives: at the highest dose inhibition of complex formation; hit rate 0.031% among 340,000;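 note: potency is the fitted concentration of half-maximal effect; 0% = DMSO wells and 100% = buffer wells lacking importin beta; nearly all actives have a fitted effect of over 15% in size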
Target sequence (Q14974 whole entry, looked up): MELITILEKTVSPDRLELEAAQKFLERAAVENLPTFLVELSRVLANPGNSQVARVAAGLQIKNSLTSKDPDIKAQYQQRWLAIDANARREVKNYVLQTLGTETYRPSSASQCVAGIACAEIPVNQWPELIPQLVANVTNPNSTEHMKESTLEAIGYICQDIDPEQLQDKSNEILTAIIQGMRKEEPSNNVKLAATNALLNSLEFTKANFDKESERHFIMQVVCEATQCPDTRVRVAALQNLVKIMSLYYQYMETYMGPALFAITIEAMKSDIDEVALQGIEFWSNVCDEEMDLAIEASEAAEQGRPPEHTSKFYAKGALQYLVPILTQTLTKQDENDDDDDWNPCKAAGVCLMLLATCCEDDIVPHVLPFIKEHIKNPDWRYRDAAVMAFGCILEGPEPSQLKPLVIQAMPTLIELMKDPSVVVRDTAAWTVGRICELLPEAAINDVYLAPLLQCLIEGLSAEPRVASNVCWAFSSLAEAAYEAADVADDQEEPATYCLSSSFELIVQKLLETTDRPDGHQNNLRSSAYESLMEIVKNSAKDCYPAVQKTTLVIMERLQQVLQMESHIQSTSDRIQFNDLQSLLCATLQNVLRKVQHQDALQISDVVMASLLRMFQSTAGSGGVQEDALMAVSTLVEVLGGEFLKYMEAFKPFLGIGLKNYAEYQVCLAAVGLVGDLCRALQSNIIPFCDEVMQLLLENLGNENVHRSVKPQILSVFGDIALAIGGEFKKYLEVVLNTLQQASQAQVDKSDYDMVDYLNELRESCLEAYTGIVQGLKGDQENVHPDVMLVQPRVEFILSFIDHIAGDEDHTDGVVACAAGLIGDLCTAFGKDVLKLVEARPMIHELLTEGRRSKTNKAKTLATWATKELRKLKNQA
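Inhibition scored from the CFP 486 nm/YFP 530 nm FRET ratio 45 min after adding 0.125 microM importin beta to 50 nM Rango biosensor preincubated 5 min with compound (room temperature, PBS with DTT, Tween-20, BSA). No-importin wells as positive control.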
Giardia killer: kills Giardia lamblia. Giardia lamblia trophozoite viability. activity change, % at 7.66 µM, hits read low. hit rate 0.15% among 340,000. AID 540267; in the data active = activity change below about -80%; inconclusive = between about -30% and that limit;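 note: parasites exposed to compound for two days anaerobically before the ATP read; % is set by controls: 0 for no effect and ±100 for the full control effect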
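Giardia trophozoites, 100 cells per well, were exposed to compounds for 48 hrs at 37 deg C under anaerobic conditions; viability was then read as ATP content by bioluminescence after 15-30 min at room temperature.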
Rango dissoc inh: inhibitors of RanGTP-induced Rango-importin beta complex dissociation; Potency, µM (titrated, usually from 46.1 µM), without a hit: at the highest dose activity change, negative = inhibition; hit rate 0.071% among 340,000; AID 540253; Biochemical FRET Rango-importin beta, RanGTP-induced dissociation; O95149+P62826; note: potency is the fitted concentration of half-maximal effect; % of control where 0% means no effect; nearly all actives have a fitted effect of over 45% in size
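Recombinant Rango FRET biosensor (EYFP–snurportin 1 IBB–cerulean CFP10) at 0.1 uM premixed with 0.25 uM importin beta in PBS, 1 mM DTT, 0.02% Tween-20, 0.1% BSA. Compound added 5 min; RanGTP-RCC1 (0.6 uM Ran, 2 mM GTP, 0.2 uM RCC1) then triggers release, read at 45 min.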
Integrin act MD: integrin-mediated muscular dystrophy alleviation activation | alpha7betagal myoblasts, beta-gal FDG fluorescence, 48 h | hit rate 0.064% among 350,000 | Potency, µM (series often up to 38.3 µM), for the others: top-dose activation, actives largely listed as activators | AID 624291; active = well fitted activation curve with a large enough effect; inconclusive = small, poorly fitted or top-dose-only effect; inactive = no such curve, though single readings can be large or run the other way;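 note: potency is the fitted concentration of half-maximal effect; 100% = response of the positive control SU9516; nearly all actives have a fitted effect of over 60% in size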
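Alpha7betagal+/- myoblasts (passage 13) were plated 16-24 hr, then exposed to compounds (1:260 dilution of DMSO stock) for 48 hours at 37C. After MPER lysis, β-galactosidase reporter activity was read as FDG fluorescence (ex 480/em 540) after 30 minutes.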
uPA surface inh: inhibitors of cell surface uPA generation; cell surface uPA generation assay, qHTS; Potency, µM (top dose mostly 38.3 µM), without a hit: at the top dose activity change, negative = inhibition, most hits filed as inhibitors; hit rate 0.31% among 330,000; AID 540303; active = well fitted inhibition curve with a large enough effect; inconclusive = small, poorly fitted or top-dose-only effect; inactive = no such curve, though single readings can be large or run the other way; tested in mouse RAW 264.7 cells; note: potency is the fitted concentration of half-maximal effect; % is set by controls: 0 for no effect and ±100 for the full control effect; nearly all actives have a fitted effect of over 55% in size
Starred values were filed as active, the others as inactive. The list is not random: actives were taken first. Their share in the collection is about 0.59%. Unless noted, calls come from the whole dose curve.

Screening CC[n+]1ccccc1/C=C1\Sc2ccc(C)cc2N1C returned Rango-impB inh inconclusive, Giardia killer 4, Rango dissoc inh -25%, Integrin act MD -62% and uPA surface inh 7.1µM*.
For CCC1CSC(=Nc2ccc(C)cc2)N1C(=O)CN1C(=O)NC2(CCCC2)C1=O (configuration not stated) the results were Rango-impB inh -4%, Giardia killer -3, Rango dissoc inh 1%, Integrin act MD 3% and uPA surface inh 8.9µM*.
For COC(=O)c1cccc(Nc2ncnc3ccc(C)cc23)c1 the results were Rango-impB inh -1%, Giardia killer -12, Rango dissoc inh -14%, Integrin act MD -3% and uPA surface inh -5%.
O=[N+]([O-])c1cc(Cl)ccc1N1CCN(c2cccc(C(F)(F)F)c2)CC1 was read as Rango-impB inh 1%, Giardia killer -12, Rango dissoc inh -7%, Integrin act MD 21% and uPA surface inh 2%.
For O=C(Nc1nc2c(F)cccc2s1)c1ccc([N+](=O)[O-])o1 the results were Rango-impB inh -1%, Giardia killer -97*, Rango dissoc inh -9%, Integrin act MD -8% and uPA surface inh -11%.
`CCC1CC=CC2C1C(=O)N(Cc1ccccc1)C2c1cc(C)ccc1F` (configuration not stated) gave Giardia killer 11.
CC(C)n1ncc2c(C(=O)N3CCN(c4ccccc4)CC3)cc(-c3ccccc3)nc21 was read as Rango-impB inh 7%, Giardia killer -18, Rango dissoc inh 2%, Integrin act MD 3% and uPA surface inh 4%.
Cn1c(NCc2ccc(Cl)cc2)nc2ccccc21 was read as Rango-impB inh -1%, Giardia killer -14, Rango dissoc inh -3%, Integrin act MD 17% and uPA surface inh -2%.
O=C(Oc1ccc2c3c(c(=O)oc2c1)CCCC3)c1cccs1 was read as Rango-impB inh -7%, Giardia killer -12, Rango dissoc inh inconclusive, Integrin act MD -6% and uPA surface inh -8%.
O=C(Cc1ccc(N2CCNC2=O)cc1)N1CCCC(Nc2ccc(F)c(F)c2)C1 (configuration not stated) was read as Rango-impB inh 4%, Giardia killer -21, Rango dissoc inh -17%, Integrin act MD -38% and uPA surface inh -16%.
For CC1CCN(c2ccc(NC(=O)c3ccc([N+](=O)[O-])o3)cc2)CC1 the results were Rango-impB inh 3%, Giardia killer inconclusive, Rango dissoc inh 1%, Integrin act MD -46% and uPA surface inh 3.2µM*.
For COc1ccc(-c2ccc(N(C)C)cc2)cc1C1C2C=CCCC2(C)C(=O)N1Cc1ccccc1 (configuration not stated) the results were Giardia killer -12.
For CC(C)Nc1ncnc2c1cnn2-c1ccc(Cl)cc1 the results were Rango-impB inh inconclusive, Giardia killer inconclusive, Rango dissoc inh -22%, Integrin act MD 6% and uPA surface inh 13µM*.
Screening Cc1ccc(NC(=O)NCc2nc3ccccc3n2C)cc1 returned Rango-impB inh 2%, Giardia killer -16, Rango dissoc inh 1%, Integrin act MD 4.5µM* and uPA surface inh 2%.
`O=c1c([N+](=O)[O-])cc(C(F)(F)F)cn1Cc1c(Cl)cccc1Cl` gave Rango-impB inh -1%, Giardia killer -91*, Rango dissoc inh 4%, Integrin act MD -20% and uPA surface inh -6%.
CC1CN(C(=O)/C=C/c2ccc([N+](=O)[O-])s2)CC(C)O1 (configuration not stated) was read as Rango-impB inh -4%, Giardia killer inconclusive, Rango dissoc inh -27%, Integrin act MD -59% and uPA surface inh -18%.
`CC1(C)CC(=O)c2sc(NC(=O)c3ccco3)nc2C1` gave Rango-impB inh -6%, Giardia killer -20, Rango dissoc inh -13%, Integrin act MD 17% and uPA surface inh 10µM*.
Screening O=C(Nc1ccc(NC(=O)c2cccs2)cc1)c1cccs1 returned Rango-impB inh -1%, Giardia killer 10, Rango dissoc inh -16%, Integrin act MD 2% and uPA surface inh 4%.
`CS(=O)(=O)N1CCN(c2ccc(NC(=O)c3ccc([N+](=O)[O-])o3)cc2)CC1` gave Rango-impB inh 0%, Giardia killer -81*, Rango dissoc inh 1%, Integrin act MD -77% and uPA surface inh inconclusive.
Screening O=C(Nc1nc2c(Cl)cccc2s1)c1ccc(Br)o1 returned Rango-impB inh 2%, Giardia killer -5, Rango dissoc inh -12%, Integrin act MD 2% and uPA surface inh 6%.
`O=C(CN1C(=O)c2ccccc2S1(=O)=O)Nc1cc(S(=O)(=O)N2CCOCC2)ccc1N1CCOCC1` gave Giardia killer -4.
For COc1ccc(-c2cc3nc(C)n(N)c(=O)c3s2)cc1 the results were Rango-impB inh -3%, Giardia killer inconclusive, Rango dissoc inh -5%, Integrin act MD 8% and uPA surface inh 0.71µM*.
